Measured values as given in PubChem BioAssay AID651956 (Broad Institute, 2012).
Results with a measured potency or affinity are listed apart. Results filed as inconclusive are left out. Active and inactive are the calls of the source.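 Rule for the calls: active = in every test run, a fitted half-maximal concentration for signal decrease at or below twice the highest tested concentration; inconclusive = runs disagree, flat 30 to 70% decrease, or poor fit; inactive = the rest.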

Assay: miR-122 activators in hepatoma reporter cells, dose response, cell-based, Huh7 psiCHECK-miR122, Renilla luciferase, cherry-picked (AID 651956);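 note: Renilla luciferase from a miR-122 sensor reporter so lower signal means miR-122 activation; 0% = median neutral control wells and -100% = median positive control wells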
Conditions: 48 h; series mostly up to 35 µM; activity change, negative = signal decrease: at the top concentration

SMILES	activity change, negative = signal decrease
CCOc1cc(-c2nccc3cc(OC)c(OC)cc23)cc(OCC)c1OCC	39.5% (inactive)
CCn1nnnc1SCC(=O)Nc1nnc(C(C)C)s1	82.1% (inactive)
OC[C@H]1[C@@H](c2ccccc2)[C@H](CNCC2CCC2)N1CC1CC1	30.6% (inactive)
CO[C@@H]1CN(C)C(=O)c2cc(NC(=O)NC(C)C)ccc2OC[C@H](C)N(Cc2cncnc2)C[C@H]1C	40.5% (inactive)
Cc1cc(C(=O)Nc2ccc3c(c2)C(=O)N(C)[C@H]2CC[C@@H](CC(=O)N[C@@H](C)c4ccccc4)O[C@H]2CO3)no1	108% (inactive)
CCOC(=O)CSc1nnnn1-c1cccc2ccccc12	72.1% (inactive)
COc1cccc(C(=O)Nc2ccc3c(c2)C(=O)N(C)[C@H]2CC[C@H](CC(=O)NCc4ccc(F)cc4)O[C@@H]2CO3)c1	60.8% (inactive)
COc1cccc(OCc2cc(/C=N/Nc3ccc(C(=O)O)cc3)ccc2OC)c1	107% (inactive)
COc1cccc(C(=O)N2C[C@H]3[C@@H](c4ccccc42)[C@H](CO)N3C(C)=O)c1	40.8% (inactive)
COc1ccccc1C#Cc1ccc2c(c1)O[C@H](CN(C)Cc1cccnc1)[C@H](C)CN([C@@H](C)CO)S2(=O)=O	-96.7% (inactive)
N#Cc1ccc(NC(=O)Nc2ccc(Oc3ccc(NC(=O)Nc4ccc(C#N)cc4)cc3)cc2)cc1	-58.5% (inactive)
CCC(=O)N1[C@H](CO)[C@H](c2ccccc2)[C@H]1CNC(=O)CN1CCOCC1	168% (inactive)
Cc1ccc(Nc2c(-c3ccccn3)nc3cc(C)ccn23)cc1	-26.2% (inactive)
CN1C(=O)c2cc(NC(=O)c3cccc(F)c3)ccc2OC[C@@H]2O[C@@H](CC(=O)Nc3ccccc3)CC[C@@H]21	-6.67% (inactive)
